# Screening data from PubChem BioAssay.
# A selection: hits, their analogues and other compounds. The true share with any hit is near 6.5%.
# Lassa entry inh: inhibitors of Lassa virus binding or cell entry; Lassa virus pseudotype entry inhibition, cell reporter; Potency, µM (series often up to 37.9 µM), for the others: top-dose activity change, negative = inhibition, actives largely listed as inhibitors; hit rate 1.2% among 300,000; calls by dose curve; tested in HEK293 cells; note: potency is the fitted concentration of half-maximal effect; nearly all actives have a fitted effect of over 50% in size
# Marburg entry inh: blocks Marburg virus binding to or entry into cells. Marburg virus pseudotyped entry inhibition, cell reporter. Potency, µM (highest dose often 37.8 µM), for inactives: at the top dose activity change, negative = inhibition, actives largely listed as inhibitors. hit rate 1.8% among 300,000. AID 540276; calls by dose curve; tested in HEK293 cells; note: potency is the fitted concentration of half-maximal effect
# FMDV inh: blocks foot and mouth disease virus; FMDV antiviral cell-based qHTS; Potency, µM (highest dose often 57.9 µM), inactives show at the top dose activity change, negative = inhibition, actives largely listed as inhibitors; hit rate 1.2% among 410,000; AID 1159524; calls by dose curve; tested in HEK293T cells; note: read-out not given here; potency is the fitted concentration of half-maximal effect; nearly all actives have a fitted effect of over 45% in size
# VACV mCherry inh: inhibitors of vaccinia virus infection (mCherry reporter signal). Vaccinia virus mCherry reporter infection, fluorescence. Potency, µM (titrated, usually from 36.5 µM), for inactives: at the highest dose activity change, negative = inhibition, usual class: inhibitors. hit rate 0.63% among 310,000; calls by dose curve; tested in A549 cells; note: potency is the fitted concentration of half-maximal effect; nearly all actives have a fitted effect of over 35% in size
# HCMV inh: blocks human cytomegalovirus replication. HFF cells, HCMV-luciferase reporter, 72 h; stronger effect = lower value. activity change, negative = inhibition, % at 57.5 µM. hit rate 4.5% among 410,000. AID 1259415; in the data active = activity change below about -60%; inconclusive = no clear call, values can overlap the other calls; inactive = above about -39%
#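 Screen run at 2 compound doses on HFFs infected with reporter HCMV, MOI 1 PFU/cell. Luciferase activity from cell lysates at 72 h post infection gave inhibition relative to buffer-only and Salinomycin wells.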
# VACV Venus inh: vaccinia inhibition (Venus reporter); Vaccinia virus Venus reporter expression, fluorescence; Potency, µM (doses to about 36.5 µM), for inactives: at the highest dose activity change, negative = inhibition, hits mostly inhibitors; hit rate 0.46% among 330,000; AID 720580; calls by dose curve; tested in A549 cells; note: potency is the fitted concentration of half-maximal effect; nearly all actives have a fitted effect of over 30% in size
# An asterisk follows results filed as active; i = inactive; u = inconclusive; x = no result given; [ ] = dose if it differs, or a comment. % is set by controls: 0 for no effect and ±100 for the full control effect.
SMILES,Lassa entry inh,Marburg entry inh,FMDV inh,VACV mCherry inh,HCMV inh,VACV Venus inh
COc1ccc(NC(=O)C2C3C=CC4(O3)C2C(=O)N(CCN2CCCCC2)C4C(=O)NC2CCCC(C)C2C)cc1 (configuration not stated),16%[46.1 µM],5µM*,-17%,-23%,14,-28%
Cc1ccccc1NC(=O)c1sc(Cl)nc1C,1%,-4%,-2%,10µM*,-7,u
CCCNC(=O)Cn1nc(-c2ccc(C)c(C)c2)c2cnc3ccc(OC)cc3c21,0%[46.1 µM],x,15%,-25%,-1,-25%
CC(C)(Oc1ccc(Cl)cc1)C(=O)Nc1nc2ccc(S(C)(=O)=O)cc2s1,18%[46.1 µM],-13%[46.1 µM],-18%,i,9,-10%
Cc1ccc(NC(=O)c2cnc(N3CCN(c4ccccn4)CC3)c3ccccc23)c(Br)c1,u,u,6.3µM*,u,-70*,u
CCc1ccc(C2c3c(-c4cc(C)ccc4O)n[nH]c3C(=O)N2Cc2cccnc2)cc1 (configuration not stated),u,13µM*,u,-10%,-11,-10%
CCc1ccccc1NC(=O)[C@@H](c1ccccc1)N1Cc2ccccc2C1=O,-20%[46.1 µM],u,4%,-4%,-17,4%
O=C(CN1CCCCCCC1)N/N=C/c1ccc([N+](=O)[O-])o1,u,u,-9%,11µM*,u,10µM*
CCc1ccc(-n2c(SCc3ccccc3C)nc3[nH]ncc3c2=O)cc1,-30%[46.1 µM],x,-22%,-22%,u,-21%
COC(=O)C1=COC(C)C2CN3CCc4c([nH]c5ccccc45)C3CC12 (configuration not stated),x,x,-13%,-3%,x,18%
Cc1ccc(NC(=O)COc2ccccc2)c(NC(=O)c2ccccc2C)c1,21%,4%,-14%,-1%,-64*,-5%
O=C(NCc1cccnc1)c1ccc(COc2ccccc2Cl)cc1,x,x,-26%,x,-73*,x
O=C1c2cccc3c(N4CCCCC4)ccc(c23)C(=O)N1c1cccc(O)c1,x,u,-10%,-19%,-84*,151%
Cc1ccccc1C(=O)NC(C)c1nnc2n1CCN(Cc1ccnc3ccccc13)CC2 (configuration not stated),x,x,5%,-14%,x,-2%
CSc1nnc(-c2cccc(NC(=S)NN)c2)o1,x,x,4%,i,-66*,-12%
COc1ccc(-c2nc3c(-c4ccc(Cl)cc4)cnn3cc2C)cc1F,u,0%[46.1 µM],-8%,2%,-76*,-1%
O=C(CSc1nnc(-c2ccncc2)n1Cc1ccco1)Nc1nc(-c2ccccc2)cs1,-20%,u,18µM*,-10%,-5,-30%
CCOC(=O)c1cnc(-n2nc(C)cc2C)nc1Nc1ccc(OC)cc1,u,u,13%,x,-32,x
CCN(C(=O)c1cc2c(=O)[nH]c3ccc(C)cc3c2s1)c1ccc(F)cc1,x,x,-16%,x,u,x
O=C1CCCN1c1ncc(S(=O)(=O)c2ccc([N+](=O)[O-])cc2)s1,31%,1%,u,11µM*,-23,u
CCn1c(=O)c([N+](=O)[O-])c(N2CCSCC2)c2ccccc21,-1%,u,18µM*,u,u,u
O=C(NCc1cccnc1)c1cc(Sc2ccc(F)cc2F)nc2ccccc12,u,11µM*,u,-19%,-64*,-24%
COc1ccccc1C1C2=C(CC(C)(C)CC2=O)N(CC(=O)O)C2=C1C(=O)CC(C)(C)C2,x,x,5%,x,2,x
CC12CC[C@H]3[C@@H](CCC4(O)C[C@H](O)CCC34/C=N/NC(=O)c3ccccc3[N+](=O)[O-])C1(O)CCC2C1=CC(=O)OC1 (some centres not stated),u,u,-23%,u,-78*,10µM*
O=C(CCl)c1ccc2c(c1)CCN2C(=O)C1CCCCC1,-4%[46.1 µM],u,20µM*,i,33,-12%
SMILES,Lassa entry inh,Marburg entry inh,FMDV inh,VACV mCherry inh,HCMV inh,VACV Venus inh
O=C(N=Nc1c(O)[nH]c2ccccc12)c1cccc(S(=O)(=O)Nc2ccccc2Cl)c1,x,x,26%,x,-72*,x
COc1cccc(/C=N/NC(=O)CNC(=O)/C=C\c2ccccc2)c1O,x,x,31%,x,-21,x
CCCCN(C)S(=O)(=O)c1cc(-c2nnc3c4ccccc4c(C)nn23)ccc1C,15%[46.1 µM],x,-27%,u,6,-26%
CCCCCn1c(=O)[nH]c2cc(C(=O)NCc3ccccc3)ccc2c1=O,2%[46.1 µM],-4%[46.1 µM],0%,-5%,-23,-1%
Cc1ccccc1NC(=O)N[C@H]1CC[C@@]23CCCN2C(=O)CCC[C@H]3[C@H]1C,x,x,x,x,-7,x
Cc1ccc(S(=O)(=O)NCc2ccc(C(=O)N3CCN(Cc4ccccc4)CC3)cc2)cc1,u,u,x,-27%,-93*,u
CN(C)c1ccc(C(=O)C=Cc2ccc([N+](=O)[O-])cc2)cc1,x,x,-5%,u,-19,-23%
COc1cccc(C(=O)Oc2cc3c4c(c2)C(C)=CC(C)(C)N4C(=O)C3=O)c1,u,u,x,i,-77*,-17%
CNc1nc2cnc(Nc3ccc(C(F)(F)F)cc3)cc2n1-c1cc(OC)c(OC)c(OC)c1,x,x,x,x,-14,x
NNC(=O)Nc1cccc(C(F)(F)F)c1,-2%[46.1 µM],4%[46.1 µM],-10%,-15%,16,0%
COc1ccc(N(C(=O)c2ccccc2C)S(=O)(=O)c2cccs2)cc1,u,u,19%,u,-77*,u
O=C(C1CCC1)N1CCc2cc(S(=O)(=O)Nc3ccc4c(c3)OCO4)ccc21,-25%,u,-15%,u,-72*,u
C#CCCCON=C1C[C@@H](O)[C@H](O)[C@H]2[C@@H]3C(=O)N(C[C@@H]4CCCO4)C(=O)[C@@H]3CC[C@@H]12,x,3%[14.2 µM],x,x,x,x
COc1ccc(CCNc2nc(-c3ccc(C)cc3)cc(C(F)F)n2)cc1OC,u,11%[46.1 µM],-11%,-21%,-25,-10%
Cc1ccc(OCC(=O)Nc2nonc2-c2ccc(C)c(C)c2)cc1C,-9%[46.1 µM],-5%[46.1 µM],-21%,-4%,3,9%
CCCSc1nc(N)nc2c1ncn2C1OC(CO)C(O)C1O (configuration not stated),u,8%[46.1 µM],-2%,i,-70*,-14%
COC(=O)c1cnc(N2CCN(c3ccc(F)cc3)CC2)c2ccccc12,-21%[46.1 µM],x,u,-13%[7.34 µM],-28,-9%[7.34 µM]
O=C(NCc1cccc(F)c1)[C@@H]1[C@@H](CO)[C@@H]2Cn3c(cccc3=O)[C@H]1N2C(=O)c1cnccn1,x,x,x,x,-9,x
O=C(NCc1cccnc1)Nc1ccc(F)cc1F,9%,19%,20%,-4%,45,-7%
